Screen size: about 5,500 compounds; about 2,000 (36%) were called active. About 18% were inconclusive and are not listed. Cut-off read from the data, not from the text of the source: active = normalized growth mostly below about 0.91 (no sharp cut-off); inconclusive = no clear call, values can overlap the other calls; inactive = mostly above about 0.92. The list shows a part of the results.
Assay: chemical genetic growth profiling, strain panel (AID 1159580);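 note: tested at 20 µM; growth read once vehicle control cultures reached saturation at 30 °C; 1 = growth at the plate median or of vehicle wells; lower values mean less growth of the strain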
Details: growth OD
[1] = S. cerevisiae deletion strains, locus YAL013W, strain DEP1, active compounds read low
[2] = S. cerevisiae deletion strains, locus YBR229C, strain ROT2, active compounds read low
[3] = S. cerevisiae deletion strains, locus YDL101C, strain DUN1, active compounds read low
[4] = S. cerevisiae deletion strains, locus YDR150W, strain NUM1, active compounds read low
[5] = S. cerevisiae deletion strains, locus YEL061C, strain CIN8, active compounds read low
[6] = S. cerevisiae deletion strains, locus YGR078C, strain PAC10, active compounds read low
[7] = S. cerevisiae deletion strains, locus YHR030C, strain SLT2, active compounds read low
[8] = S. cerevisiae deletion strains, locus YHR087W, strain rtc3, active compounds read low
[9] = S. cerevisiae deletion strains, locus YJR043C, strain POL32, active compounds read low
[10] = S. cerevisiae deletion strains, locus YJR075W, strain HOC1, active compounds read low
[11] = S. cerevisiae deletion strains, locus YLR039C, strain RIC1, active compounds read low
[12] = S. cerevisiae deletion strains, locus YLR058C, strain SHM2 (second series), active compounds read low
[13] = S. cerevisiae deletion strains, locus YLR085C, strain ARP6, active compounds read low
[14] = S. cerevisiae deletion strains, locus YLR262C, strain YPT6, active compounds read low
[15] = S. cerevisiae deletion strains, locus YML094W, strain GIM5, active compounds read low
[16] = S. cerevisiae deletion strains, locus YMR219W, strain ESC1, active compounds read low
[17] = S. cerevisiae deletion strains, locus YMR263W, strain SAP30, active compounds read low
[18] = S. cerevisiae deletion strains, locus YNL153C, strain GIM3, active compounds read low
[19] = S. cerevisiae deletion strains, locus YNL298W, strain CLA4 (second series), active compounds read low
[20] = S. cerevisiae deletion strains, locus YNL322C, strain KRE1, active compounds read low
[21] = S. cerevisiae deletion strains, locus YNR030W, strain Alg12, active compounds read low
[22] = S. cerevisiae deletion strains, locus YPL055C, strain LGE1, active compounds read low
[23] = S. cerevisiae deletion strains, locus YPL241C, strain CIN2, active compounds read low
[24] = S. cerevisiae deletion strains, locus YPR135W, strain CTF4, active compounds read low
[25] = S. cerevisiae deletion strains, locus YAR019C, strain CDC15, active compounds read low
[26] = S. cerevisiae deletion strains, locus YBL105C, strain PKC1, active compounds read low
[27] = S. cerevisiae deletion strains, locus YBR135W, strain CKS1, active compounds read low
[28] = S. cerevisiae deletion strains, locus YBR136W, strain MEC1, active compounds read low
[29] = S. cerevisiae deletion strains, locus YBR160W, strain CDC28, active compounds read low
[30] = S. cerevisiae deletion strains, locus YDL017W, strain CDC7, active compounds read low
[31] = S. cerevisiae deletion strains, locus YDL028C, strain MPS1, active compounds read low
[32] = S. cerevisiae deletion strains, locus YDL214C, strain PRR2, active compounds read low
[33] = S. cerevisiae deletion strains, locus YDR052C, strain DBF4, active compounds read low
[34] = S. cerevisiae deletion strains, locus YDR054C, strain cdc34, active compounds read low
[35] = S. cerevisiae deletion strains, locus YDR226W, strain ADK1, active compounds read low
[36] = S. cerevisiae deletion strains, locus YDR477W, strain SNF1, active compounds read low
[37] = S. cerevisiae deletion strains, locus YER123W, strain YCK3, active compounds read low
[38] = S. cerevisiae deletion strains, locus YER133W, strain GLC7, active compounds read low
[39] = S. cerevisiae deletion strains, locus YFL009W, strain cdc4, active compounds read low
[40] = S. cerevisiae deletion strains, locus YFL029C, strain CAK1, active compounds read low
[41] = S. cerevisiae deletion strains, locus YFR003C, strain YPI1, active compounds read low
[42] = S. cerevisiae deletion strains, locus YFR019W, strain FAB1, active compounds read low
[43] = S. cerevisiae deletion strains, locus YFR028C, strain CDC14, active compounds read low
[44] = S. cerevisiae deletion strains, locus YGR040W, strain KSS1, active compounds read low
[45] = S. cerevisiae deletion strains, locus YGR052W, strain FMP48, active compounds read low
[46] = S. cerevisiae deletion strains, locus YGR092W, strain DBF2, active compounds read low
[47] = S. cerevisiae deletion strains, locus YHR079C, strain IRE1, active compounds read low
[48] = S. cerevisiae deletion strains, locus YHR082C, strain KSP1, active compounds read low
[49] = S. cerevisiae deletion strains, locus YHR205W, strain SCH9, active compounds read low
[50] = S. cerevisiae deletion strains, locus YIL147C, strain SLN1, active compounds read low
[51] = S. cerevisiae deletion strains, locus YJL095W, strain BCK1, active compounds read low
[52] = S. cerevisiae deletion strains, locus YJL128C, strain PBS2, active compounds read low
[53] = S. cerevisiae deletion strains, locus YJL157C, strain FAR1, active compounds read low
[54] = S. cerevisiae deletion strains, locus YJR066W, strain TOR1 (second series), active compounds read low
[55] = S. cerevisiae deletion strains, locus YJR066W, strain TOR1, active compounds read low
[56] = S. cerevisiae deletion strains, locus YKL048C, strain ELM1, active compounds read low
[57] = S. cerevisiae deletion strains, locus YKL067W, strain YNK1, active compounds read low
[58] = S. cerevisiae deletion strains, locus YKL101W, strain HSL1, active compounds read low
[59] = S. cerevisiae deletion strains, locus YKL193C, strain SDS22, active compounds read low
[60] = S. cerevisiae deletion strains, locus YKL203C, strain TOR2, active compounds read low
[61] = S. cerevisiae deletion strains, locus YLR113W, strain HOG1, active compounds read low
[62] = S. cerevisiae deletion strains, locus YLR133W, strain CKI1, active compounds read low
[63] = S. cerevisiae deletion strains, locus YLR403W, strain SFP1, active compounds read low
[64] = S. cerevisiae deletion strains, locus YML070W, strain DAK1, active compounds read low
[65] = S. cerevisiae deletion strains, locus YMR001C, strain CDC5, active compounds read low
[66] = S. cerevisiae deletion strains, locus YMR205C, strain PFK2 (second series), active compounds read low
[67] = S. cerevisiae deletion strains, locus YMR277W, strain FCP1, active compounds read low
[68] = S. cerevisiae deletion strains, locus YNL006W, strain LST8, active compounds read low
[69] = S. cerevisiae deletion strains, locus YNL020C, strain ARK1, active compounds read low
[70] = S. cerevisiae deletion strains, locus YNL161W, strain CBK1, active compounds read low
[71] = S. cerevisiae deletion strains, locus YNL183C, strain NPR1, active compounds read low
[72] = S. cerevisiae deletion strains, locus YNL207W, strain RIO2, active compounds read low
[73] = S. cerevisiae deletion strains, locus YNL222W, strain SSU72, active compounds read low
[74] = S. cerevisiae deletion strains, locus YNL307C, strain MCK1 (second series), active compounds read low
[75] = S. cerevisiae deletion strains, locus YOL078W, strain AVO1, active compounds read low
[76] = S. cerevisiae deletion strains, locus YOL136C, strain PFK27, active compounds read low
[77] = S. cerevisiae deletion strains, locus YOR061W, strain CKA2, active compounds read low
[78] = S. cerevisiae deletion strains, locus YOR119C, strain RIO1, active compounds read low
[79] = S. cerevisiae deletion strains, locus YOR231W, strain MKK1, active compounds read low
[80] = S. cerevisiae deletion strains, locus YOR329C, strain SCD5, active compounds read low
[81] = S. cerevisiae deletion strains, locus YPL031C, strain PHO85, active compounds read low
[82] = S. cerevisiae deletion strains, locus YPL153C, strain RAD53, active compounds read low
[83] = S. cerevisiae deletion strains, locus YPL204W, strain HRR25, active compounds read low
[84] = S. cerevisiae deletion strains, locus YPL209C, strain IPL1, active compounds read low
[85] = S. cerevisiae deletion strains, locus YPL256C, strain CLN2, active compounds read low
[86] = S. cerevisiae deletion strains, locus YPR025C, strain CCL1, active compounds read low
[87] = S. cerevisiae deletion strains, strain NNK1, active compounds read low
[88] = S. cerevisiae deletion strains, strain TSCII, active compounds read low

Measured: normalized growth

CCOC(=O)CNc1ccc(F)cc1
inactive: [1] 0.995 | [2] 0.989 | [3] 1.02 | S. cerevisiae deletion strains, locus YDL134C, strain PPH21, active compounds read low 0.977 | [4] 1.02 | [5] 1.01 | [6] 0.991 | [7] 0.989 | [8] 1.01 | S. cerevisiae deletion strains, locus YJL187C, strain SWE1, active compounds read low 1 | [9] 0.988 | [10] 0.99 | [11] 0.953 | [12] 0.983 | [13] 0.986 | [14] 0.975 | [15] 1.04 | [16] 0.997 | [17] 0.983 | S. cerevisiae deletion strains, locus YNL128W, strain TEP1, active compounds read low 0.98 | [18] 1.01 | [19] 0.974 | [20] 0.999 | [21] 1.03 | [22] 1.02 | [23] 0.977 | [24] 0.965

C/C(=C\C(=O)Nc1ccc(F)cc1)Nc1ccc(F)cc1
inactive: [1] 1 | [2] 1.01 | S. cerevisiae deletion strains, locus YCL061C, strain MRC1, active compounds read low 1.04 | [3] 1.05 | [4] 1.04 | [5] 0.973 | [6] 1.03 | S. cerevisiae deletion strains, locus YGR229C, strain SMI1, active compounds read low 0.979 | [7] 1.02 | [8] 0.971 | [9] 1.02 | [10] 1 | S. cerevisiae deletion strains, locus YKL190W, strain CNB1, active compounds read low 1.01 | [11] 1.05 | [12] 0.998 | [13] 0.975 | [14] 0.989 | [15] 0.982 | [16] 1 | [17] 1.01 | [18] 1.04 | [19] 1 | [20] 1 | [21] 1 | S. cerevisiae deletion strains, locus YOL006C, strain TOP1, active compounds read low 1.04 | [22] 0.976 | [23] 0.999 | [24] 1.05 | S. cerevisiae strains, strain wild type, active compounds read low 1

N#C/C(=N/Nc1ccccc1)C(=O)c1ccccc1OC(F)(F)F
active: [7] 0.841 | [61] 0.816
inactive: [25] 0.922 | [26] 0.912 | [27] 0.91 | [28] 0.917 | [29] 0.916 | [30] 0.918 | [31] 0.918 | [3] 0.93 | S. cerevisiae deletion strains, locus YDL108W, strain KIN28, active compounds read low 0.912 | S. cerevisiae deletion strains, locus YDL132W, strain cdc53, active compounds read low 0.909 | [32] 0.877 | [33] 0.928 | [34] 0.922 | [35] 0.901 | [36] 0.88 | [37] 0.831 | [38] 0.898 | [39] 0.91 | [40] 0.919 | [41] 0.918 | [42] 0.903 | [43] 0.906 | [44] 0.853 | [45] 0.883 | [46] 0.797 | [47] 0.853 | [48] 0.9 | [49] 0.901 | [50] 0.912 | [51] 0.891 | [52] 0.89 | [53] 0.883 | S. cerevisiae deletion strains, locus YJR016C, strain ILV3, active compounds read low 0.918 | [54] 0.879 | [55] 0.885 | [56] 0.883 | [57] 0.895 | [58] 0.876 | [59] 0.919 | [60] 0.913 | [62] 0.87 | [63] 0.837 | [64] 0.879 | [65] 0.92 | [66] 0.91 | [67] 0.912 | [68] 0.915 | [69] 0.866 | [70] 0.915 | [71] 0.92 | [72] 0.905 | [73] 0.913 | [74] 0.893 | [75] 0.913 | [76] 0.845 | [77] 0.885 | [78] 0.909 | [79] 0.857 | [80] 0.922 | [81] 0.842 | [82] 0.882 | [83] 0.802 | [84] 0.915 | [85] 0.881 | [86] 0.919 | S. cerevisiae deletion strains, locus YPR106W, strain ISR1, active compounds read low 0.926 | S. cerevisiae deletion strains, locus YPR111W, strain DBF20, active compounds read low 0.904 | [87] 0.914 | [88] 0.902

CC(=O)/C(C#N)=N\Nc1ccc(F)cc1
inactive: [33] 0.957 | [35] 0.978
active: [25] 0.429 | [26] 0.519 | [27] 0.782 | [28] 0.583 | [29] 0.723 | [30] 0.584 | [31] 0.728 | [3] 0.201 | [32] 0.118 | [34] 0.525 | [36] 0.127 | [37] 0.115 | [38] 0.17 | [39] 0.631 | [40] 0.468 | [41] 0.633 | [42] 0.115 | [43] 0.699 | [44] 0.137 | [45] 0.185 | [46] 0.102 | [7] 0.108 | [47] 0.138 | [48] 0.171 | [49] 0.102 | [50] 0.585 | [51] 0.12 | [52] 0.316 | [53] 0.102 | [54] 0.107 | [55] 0.137 | [56] 0.14 | [57] 0.117 | [58] 0.118 | [59] 0.455 | [60] 0.126 | [61] 0.178 | [62] 0.118 | [63] 0.0142 | [64] 0.123 | [65] 0.458 | [66] 0.132 | [67] 0.349 | [68] 0.57 | [69] 0.123 | [70] 0.409 | [71] 0.147 | [72] 0.632 | [73] 0.487 | [74] 0.126 | [75] 0.568 | [76] 0.114 | [77] 0.127 | [78] 0.131 | [79] 0.136 | [80] 0.488 | [81] 0.124 | [82] 0.132 | [83] 0.124 | [84] 0.587 | [85] 0.181 | [86] 0.631 | [87] 0.344 | [88] 0.512
